An excerpt weighted towards active compounds, which were near 1.7% of everything screened.
LANA-H2B inh: blocks KSHV LANA binding to histone H2A/H2B; actives 0.6% (n = 320,000); inhibition, % (test concentration not listed); cell-free LANA-H2A/H2B peptide, fluorescence polarization; AID 2629; in the data active = inhibition mostly above about 10%, no sharp cut-off; inactive = mostly below about 6.7%
Fh CTSL1 inh: counter-screen for PFM18AAP inhibitors: inhibitors of F. hepatica cathepsin L1. recombinant F. hepatica cathepsin L1, Z-Leu-Arg-MCA fluorescence. inhibition, % at 5.96 µM. actives 0.49% (n = 300,000);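 active = inhibition above the mean of all tested compounds plus 3 SD, set per screening campaign, cut at about 17% in these data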;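 also: 0% = plate median of test compound wells and 100% = 1 µM Z-Phe-Ala-diazomethylketone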
HDAC3 inh: inhibitors of human histone deacetylase 3; O15379; recombinant HDAC3, fluorogenic peptide/trypsin coupled, fluorescence; inhibition, % at 8.3 µM; actives 0.15% (n = 320,000); AID 2718; in the data active = inhibition above about 26%, passing the limit was not always enough; inconclusive = no clear call, values can overlap the other calls
HTR2A ag: activates the mouse 5-HT2A serotonin receptor; CHO-K1 mHTR2A beta-arrestin complementation, luminescence; percent of 30 µM serotonin response; activation, % at 7.6 µM; actives 0.66% (n = 360,000);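 active = activation above a run cutoff, the mean activation of all tested compounds plus 3 SD, cut at about 14% in these data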;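 also: 0% = plate median of compound wells and 100% = 30 µM serotonin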
Target sequence (P35363 whole entry, looked up): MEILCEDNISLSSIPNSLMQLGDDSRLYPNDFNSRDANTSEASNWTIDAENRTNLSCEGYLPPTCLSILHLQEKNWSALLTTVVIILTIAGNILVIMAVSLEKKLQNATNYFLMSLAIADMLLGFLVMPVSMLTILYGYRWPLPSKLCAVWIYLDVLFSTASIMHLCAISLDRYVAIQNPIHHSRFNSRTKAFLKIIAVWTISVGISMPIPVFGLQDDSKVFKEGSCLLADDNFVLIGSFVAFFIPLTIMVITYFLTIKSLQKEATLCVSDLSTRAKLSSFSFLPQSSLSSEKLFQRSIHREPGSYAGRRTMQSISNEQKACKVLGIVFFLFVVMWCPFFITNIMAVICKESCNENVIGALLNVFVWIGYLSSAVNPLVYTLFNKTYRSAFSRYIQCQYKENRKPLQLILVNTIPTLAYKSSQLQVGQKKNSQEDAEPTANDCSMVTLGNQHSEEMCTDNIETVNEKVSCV
MOR ag counter: counter-screen for mouse HTR2A agonists: human mu opioid receptor agonists; shares compounds with HTR2A ag; U2OS OPRM1 beta-arrestin PathHunter, luminescence; DMSO 0%, DAMGO 9.3 µM 100%; activation, % at 9.3 µM; actives 5.3% (n = 2,300);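 active = mean activation above the mean of DMSO-only wells plus 3 SD, cut at about 0.5% in these data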
m5-HT2A ag conf: mouse HTR2A agonism confirmed; shares compounds with HTR2A ag; CHO-K1 PathHunter beta-arrestin recruitment, luminescence; DMSO 0%, 30 µM serotonin 100%; activation, % at 7.6 µM; actives 19% (n = 2,300); AID 624381;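 active = mean activation across triplicates above the hit threshold derived in the original primary screen, cut at about 15% in these data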
* = called active by the depositor; ? = inconclusive; · = not tested or not shown.

SMILES | LANA-H2B inh | Fh CTSL1 inh | HDAC3 inh | HTR2A ag | MOR ag counter | m5-HT2A ag conf
CCOc1ccc(-c2cc(C(=O)N3CCCC3)c3ccccc3n2)cc1 | 0 | 2 | -68 | 15* | -1 | -2
Cc1cccc2sc(NNC(=O)c3ccc(S(=O)(=O)N4CC(C)CC(C)C4)cc3)nc12 (configuration not stated) | -1 | 2 | 9 | 15* | 0 | 3
N#CCN(C(=O)CSc1nnc(C2CC2)n1C1CC1)c1ccccc1 | · | · | · | -5 | · | ·
CCOc1ccc(CCNC(=O)CN2CCN(Cc3ccccc3F)C2=O)cc1OCC | 3 | 0 | 3 | 4 | · | ·
CCN(CC)CCN(C(=O)c1ccc(C(=O)c2ccccc2)cc1)c1nc2ccc(OC)cc2s1 | -2 | 5 | · | -10 | · | ·
CCCC[C@@H]1CNC(=O)C(=O)N1CCc1cc(C(F)(F)F)cc(C(F)(F)F)c1 | 0 | 5 | 9 | 15* | 0 | -2
CC(NC(=O)c1nn(C)c(=O)c2ccccc12)c1ccc(F)cc1 (configuration not stated) | -2 | 6 | · | 15* | 0 | -3
CC(C)(C)OC(=O)NNC(=S)NC1CCCCC1 | 3 | 4 | -2 | 16* | -1 | 3
Cn1c2ccccc2c2c(C(=O)N3CCN(C(=O)c4ccco4)CC3)cn(C3CCCCC3)c(=O)c21 | 1 | 8 | -13 | -3 | · | ·
Cc1ccc2cc(CCNC(=O)C(C)C)c(=O)[nH]c2c1C | 0 | 1 | 0 | 16* | -1 | -6
CCOc1ccccc1C1C(C(=O)Nc2ccccc2OC)=C(C)Nc2nc(CCCO)nn21 (configuration not stated) | -2 | 0 | -3 | 30* | -1 | -3
COc1cccc(OC)c1NC(=O)CN1CCN(C)CC1 | -5 | 1 | 4 | -3 | · | ·
O=C(NCCCc1ccccc1)c1cccc(S(=O)(=O)N2CCOCC2)c1 | 0 | · | -2 | 15* | 0 | -2
Cc1ccc(C(=O)c2cc([N+](=O)[O-])ccc2N2CCOCC2)c(C)c1 | · | -2 | · | 15* | 0 | -3
COc1ccc(CC2(CO)CCN(C(C)COc3ccccc3)CC2)cc1 (configuration not stated) | 4 | -1 | -5 | 20* | 0 | 85*
CN(C(=O)CN1C(=O)NC2(CCc3ccccc32)C1=O)C1CCS(=O)(=O)C1 (configuration not stated) | 0 | 1 | 0 | 18* | -1 | -2
CC1(C)C(C=C(Cl)Cl)C1C(=O)N1CCN(Cc2ccccc2)CC1 (configuration not stated) | -7 | -1 | 15 | 20* | -1 | 76*
COc1ccc(OCC(=O)N2c3ccccc3CC2C)c([N+](=O)[O-])c1 (configuration not stated) | 3 | · | 8 | 4 | · | ·
O=C1C(Nc2ccc(O)cc2)=C/C(=N/S(=O)(=O)c2cccs2)c2ccccc21 | · | · | · | -3 | · | ·
C[C@H]1CN([C@@H](C)CO)C(=O)CCCn2nncc2CO[C@H]1CN(C)C(=O)c1ccccc1 | · | · | · | 3 | · | ·
COc1ccc(-c2csc(C3=C(O)CN(Cc4ccc(S(N)(=O)=O)cc4)C3=N)n2)cc1OC | -1 | -3 | 7 | -1 | · | ·
CC(C)c1ccc(CN(C(=O)c2cccs2)C2CCS(=O)(=O)C2)cc1 (configuration not stated) | 2 | 9 | 2 | 15* | -1 | -4
C=CCN=c1scc(-c2ccco2)n1/N=C/c1ccc(O)c(O)c1O | 10 | 0 | 13 | 16* | 1.9* | 129*
CC(C)CC(=O)Nc1nnc(S(=O)(=O)N2CCCCCC2)s1 | -4 | -6 | 0 | 2 | · | ·
CC1c2cc3c(cc2CCN1C(=O)c1cccc(Cl)c1)OCCCO3 (configuration not stated) | -1 | 0 | -4 | 6 | · | ·
SMILES | LANA-H2B inh | Fh CTSL1 inh | HDAC3 inh | HTR2A ag | MOR ag counter | m5-HT2A ag conf
CCOC(=O)C1CCN(Cc2cnc(Oc3ccc(C(C)(C)C)cc3)s2)CC1 | -4 | 2 | 12 | 19* | 0 | 39*
CN1CCC(=NNC(=O)CN(c2cccc([N+](=O)[O-])c2)S(=O)(=O)c2ccccc2)CC1 | 2 | -2 | -8 | -2 | · | ·
COc1ccc(C2=CC(=O)C[C@H](CN3C(=O)c4ccccc4C3=O)N(C(=O)OC(C)(C)C)O2)cc1 | · | · | · | 15* | -1 | -5
O=[N+]([O-])c1cc(-c2nnc(Nc3ccc(O)cc3)c3ccccc23)ccc1N1CCOCC1 | 6 | 0 | 7 | 31* | 0 | 21*
Cc1ccc(S(=O)(=O)NCC(=O)OCC(=O)N2C(C)CCCC2C)cc1 (configuration not stated) | 13 | · | -4 | -5 | · | ·
O=C(NC1CCC(O)CC1)c1ccc(NS(=O)(=O)c2cccc([N+](=O)[O-])c2)cc1 (configuration not stated) | 24* | · | 17 | 15* | 0 | -4
COc1ccc(C(=O)Nc2ccc3nc(N4CCOCC4)sc3c2)cc1OC | -2 | · | 1 | -6 | · | ·
O=C(c1ccccc1OC(F)F)N1CCN(S(=O)(=O)c2ccc3c(c2)OCCCO3)CC1 | -1 | · | 0 | 0 | · | ·
CCOc1ccc(CCNC(=O)c2cccc(NC3=NC4CS(=O)(=O)CC4S3)c2)cc1 (configuration not stated) | -1 | 0 | 0 | 18* | -1 | -4
CC(=O)Nc1ccc(NS(=O)(=O)c2ccc3c(c2)oc(=O)n3C)cc1 | -4 | 7 | 3 | 4 | · | ·
S=C(NC1CCCCC1)N1CCN(Cc2ccccc2Cl)CC1 | -2 | -3 | 8 | 17* | 0 | 1
CC(C)C(=O)Nc1cccc(-c2nc3ncccc3o2)c1 | 1 | 4 | -16 | 26* | -1 | 3
COc1cccc(CN2CCN(C(=O)c3cccs3)CC2)c1OC | 6 | 1 | 7 | 7 | · | ·
CC(C)(C)c1ccc(C(=O)NCC(=O)OCC(=O)Nc2ccc3c(c2)OCCO3)cc1 | 3 | -7 | -1 | -5 | · | ·
CC(NC(=O)COC(=O)c1ccc2c(=O)n3c(nc2c1)CCCCC3)c1ccc(F)cc1 (configuration not stated) | · | · | · | 2 | · | ·
COc1cc(OC)c(NC(=O)C2CCCO2)cc1Cl (configuration not stated) | -10 | 2 | 0 | 16* | -1 | -2
O=C1NC[C@@H](Cc2cccc3ccccc23)N(CC2(c3ccccc3)CC2)C1=O | 4 | -2 | 8 | 16* | -1 | -2
CC(=O)NC1(C(F)(F)F)C(=O)Nc2c1c(=O)[nH]c(=O)n2CCc1ccccc1 (configuration not stated) | -2 | -1 | -3 | 6 | · | ·
COc1cccc(CNS(=O)(=O)c2cc3c4c(c2)CCN4C(=O)CC3)c1 | -1 | 4 | -10 | 18* | -1 | -3
CCOC(=O)c1c(NC(=O)Cc2ccccc2)sc2c1CC(C)(C)NC2(C)C | 0 | 2 | -8 | -3 | · | ·
Nc1cn(C2OC(CO)C(O)C2O)c(=O)[nH]c1=O (configuration not stated) | 2 | · | ? | 5 | · | ·
Cc1ccccc1-n1ccnc1SCC(=O)O | 3 | 5 | 1 | 17* | -1 | -5
CCN(C[C@H]1N[C@@](C)(C(=O)OC)[C@H]2C(=O)N(C)C(=O)[C@@H]12)C(=O)COC | · | · | · | -4 | · | ·
Cc1ccc(S(=O)(=O)Nc2c(C)n(C)n(-c3ccccc3)c2=O)cc1C(=O)OCC(=O)N1CCCC(C)C1 (configuration not stated) | -2 | -4 | -5 | 16* | -1 | 1
COc1ccccc1Nc1nnc(SCC(=O)N2CC(=O)Nc3ccccc32)s1 | 0 | 5 | -1 | 18* | -1 | -4
COC(=O)Cc1ccc(NC(=S)N2CCN(c3cccc(O)c3)CC2)cc1 | 2 | -3 | 4 | 24* | 0 | 3
